This assay relates to lanierone-responsive B-neuron OSN class (ItypOR36). Briefly: net action potential response of lanierone B-neuron (blank-subtracted) (spikes/s (Hz)); higher = stronger excitation. The conditions noted are these: 10 µg on filter paper, neuron: B neuron (small spike amplitude). The procedure: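 Single sensillum recordings from antennal olfactory sensilla of live adult Ips typographus. Each compound was 10 µg in paraffin oil, delivered as a 0.5 s puff. Net response = spikes in the first 0.5 s of response minus the 0.5 s pre-stimulus count, doubled to give Hz, with blank response subtracted. Values are for the small-spike lanierone-responsive B-neuron (putatively expressing ItypOR36), recorded in sensilla co-housing the A-neuron class; N = 1-4, averaged.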

The mark [1] stands for this setting: co-localized A-neuron class: (4S)-cis-verbenol.
The mark [2] stands for this setting: co-localized A-neuron class: (5S,7S)-trans-conophthorin.
The mark [3] stands for this setting: co-localized A-neuron class: (+)-isopinocamphone.
Where [4] appears, read: co-localized A-neuron class: (+)-trans-4-thujanol.
The mark [5] stands for this setting: co-localized A-neuron class: ipsdienol.
Where [6] appears, read: co-localized A-neuron class: myrcene.
The mark [7] stands for this setting: co-localized A-neuron class: p-cymene.

± gives the standard deviation of the averaged measurements.

`CCc1ccc(O)c(OC)c1` [4-Ethylguaiacol]: the “net action potential response” value was 1.33 ± 3.1 under setting [1]; 0.667 ± 2.3 under setting [2]; 5.33 ± 1.1 under setting [3]; 4 ± 5.4 under setting [4]; -2 ± 5.3 under setting [5]; -8 under setting [6]. Further, the “net action potential response” value under setting [7] was found to be 0.667 ± 3.1.
`C[C@]12CCC[C@](C)(OC1)O2` (racemic) [(±)-Frontalin]: the “net action potential response” value by setting is: under setting [1], -1.33 ± 8.1; under setting [2], -2 ± 2; under setting [3], 0 ± 7.2; under setting [4], 0.5 ± 4.1; under setting [5], 0 ± 4; under setting [6], 0. Further, the “net action potential response” value under setting [7] is -4 ± 4.
Regarding `CCCCCC(O)CC` (racemic) [(±)-3-Octanol], the “net action potential response” value under setting [1] is 1.33 ± 7.6; the “net action potential response” value under setting [2] is -1 ± 3.5; the “net action potential response” value under setting [3] is -3.33 ± 4.2; the “net action potential response” value under setting [4] is -4 ± 8.6; the “net action potential response” value under setting [5] is -4.67 ± 4.2; the “net action potential response” value under setting [6] is -6. The “net action potential response” value under setting [7] is -3.33 ± 5.8.
For the molecule `C=Cc1ccc(OC)cc1` [4-Vinyl anisole], the “net action potential response” value under setting [1] is 1.33 ± 9; the “net action potential response” value under setting [2] is 3.33 ± 4.6; the “net action potential response” value under setting [3] stood at 1.33 ± 9.2; the “net action potential response” value under setting [4] was -2.5 ± 5.5; the “net action potential response” value under setting [5] came to 2.67 ± 6.4; the “net action potential response” value under setting [6] was 0. Moreover, under setting [7], the “net action potential response” value was 0 ± 7.2.
As to `CC(=O)CC/C=C(\C)CCC=C(C)C` [Geranylacetone], the “net action potential response” value runs as follows: under setting [1], -2 ± 2; under setting [2], -2 ± 2; under setting [3], -1.33 ± 4.2; under setting [4], 0 ± 4.3; under setting [5], -3.33 ± 5.8; under setting [6], -2. In addition, the “net action potential response” value under setting [7] was determined as 0 ± 2.8.
For the molecule `CC/C=C\CCO`, the “net action potential response” value reads like this: under setting [1], 2.67 ± 6.4; under setting [2], -4 ± 6; under setting [3], -4 ± 2; under setting [4], -4.5 ± 3.4; under setting [5], -5.33 ± 5.8; under setting [6], -6. Moreover, the “net action potential response” value under setting [7] was 0.

The values above are taken from the supplement of paper PMC11577813, “Eurasian spruce bark beetle detects lanierone using a highly expressed specialist odorant receptor, present in several functional sensillum types” (BMC Biology, 2024).
